# PMC6919601, “Identification of Plasmodium dipeptidyl aminopeptidase allosteric inhibitors by high throughput screening” (PLoS ONE, 2019)
# The whole screen tested about 110,000 compounds, of which about 230 (0.21%) showed an effect of 50% or more. This is one part of a sample in which strong results are shown more often than they occur.
# Biological target: DPAP1 (Plasmodium falciparum, UniProt Q8IIJ9)
# Assay: primary screen, percent inhibition; read by cleavage of a fluorogenic dipeptide substrate; higher = more effect of the substance
# Design: species or system P. falciparum D10 trophozoite lysates; single well
# Protocol: HTS was performed in black 384-well plates. The first and last two columns of each plate contained our negative (DMSO) and positive (10 μM JCP410) controls, and the 20 central columns the test compounds at 10 μM. Compounds were first diluted 50-fold into assay buffer (50 mM sodium acetate, 5 mM MgCl2, 10 mM β-mercaptoethanol, and 0.1% CHAPS, pH 5.5) from a 10 mM DMSO stock plates. One microliter of this 200 μM intermediate stock plate was dispensed into the assay plate. […] After 30 min, the reaction was quenched with 20 μL of 0.5 M acetic acid, and the fluorescent intensity measured at 523 nm (λex = 492 nm) using an Analyst HT multimode plate reader (Molecular Devices).
# 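Note: 30 min substrate incubation versus DMSO and 10 µM JCP410 controls.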
# Chain of DPAP1 (Q8IIJ9 whole entry, looked up): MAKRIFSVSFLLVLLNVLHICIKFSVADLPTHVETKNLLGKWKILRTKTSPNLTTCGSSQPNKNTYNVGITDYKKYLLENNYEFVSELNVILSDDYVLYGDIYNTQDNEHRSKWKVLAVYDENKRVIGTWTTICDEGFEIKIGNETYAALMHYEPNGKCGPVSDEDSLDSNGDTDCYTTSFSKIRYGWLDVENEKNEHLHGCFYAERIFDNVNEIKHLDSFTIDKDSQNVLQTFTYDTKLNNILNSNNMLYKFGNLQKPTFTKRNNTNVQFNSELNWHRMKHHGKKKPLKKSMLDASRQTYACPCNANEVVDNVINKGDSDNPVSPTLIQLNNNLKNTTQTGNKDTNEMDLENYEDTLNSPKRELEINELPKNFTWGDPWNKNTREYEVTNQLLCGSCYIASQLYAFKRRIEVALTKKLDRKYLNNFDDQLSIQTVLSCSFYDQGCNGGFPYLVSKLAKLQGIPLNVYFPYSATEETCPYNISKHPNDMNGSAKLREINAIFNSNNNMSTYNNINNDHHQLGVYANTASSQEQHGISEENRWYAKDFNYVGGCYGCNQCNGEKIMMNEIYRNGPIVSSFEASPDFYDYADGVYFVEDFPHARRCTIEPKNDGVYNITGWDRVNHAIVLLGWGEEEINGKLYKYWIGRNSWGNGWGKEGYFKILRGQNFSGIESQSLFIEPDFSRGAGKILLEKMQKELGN
row,Compound,% Inhibition @ 10 uM [%]
1,N#Cc1c(C(F)(F)F)cc(-c2cccs2)nc1SCC(=O)NC1CC1,1.76
2,COc1cccc(C2CC(=O)N3CN(Cc4ccco4)CSC3=C2C#N)c1OC (stereo not drawn),18.7
3,O=c1c2c3c(sc2[nH]c(=S)n1-c1ccccc1)CC1(CCCCC1)CC3,0.774
4,NC(=O)c1c(NC(=O)C2CC2)sc2c1CCCCC2,50.4
5,CC(C)n1c(-c2ccc(C(=O)N3CCN(C)CC3)cc2)nc2ccccc21,83.9
6,Cn1c(S)nc2c(=O)oc3ccccc3c21,56.8
7,CN(C)CC1CSCCC1(O)c1cccc(O)c1 (stereo not drawn),-15.4
8,O=C(O)C1Nc2c(cccc2C(F)(F)F)C2C=CCC12 (stereo not drawn),0.345
9,NS(=O)(=O)c1ccc(NC(=O)c2cccs2)cc1,7.24
10,CC12c3ccccc3C(c3ccccc31)C1C(=O)N(c3ccc(Cl)cc3)C(=O)C12 (stereo not drawn),-1.59
11,CCOc1cc(/C=C2/NC(=O)N(CC(=O)Nc3cccc(C)c3)C2=O)cc(Cl)c1O,2.44
12,Cc1ccc(-c2cc(C(F)F)n3ncc(C(=O)NC(C)c4ccccc4)c3n2)cc1 (stereo not drawn),0.778
13,Cc1ccc2c(c1)-c1onc(C(=O)NCCCOC(C)C)c1CO2,1.97
14,CCCN1C(=O)c2n[nH]c(C)c2C1c1cccnc1 (stereo not drawn),-4.67
15,O=C(NCCc1ccccc1)C1CCCN(S(=O)(=O)c2cccc3cccnc23)C1 (stereo not drawn),-4.69
16,CC[C@H](C)[C@H](NC(=O)Cc1ccncc1)C(=O)N[C@@H](CCc1ccccc1)C(=O)CO,-4.17
17,COc1cc(C2C(C#N)=C(N)SC(N)=C2C#N)ccc1O,28.3
18,O=C1NC(=O)c2c1cc1c3c2C2C=CCC2CN3CC2CC=CC12 (stereo not drawn),64.9

row,Compound,% Inhibition @ 10 uM [%]
1,CC(C)CCN1CSC2=C(C#N)C(c3ccc(Cl)cc3)CC(=O)N2C1 (stereo not drawn),54.6
2,COc1ccc2nc3sc(C(=O)NCCCN4CCc5ccccc5C4)cc3cc2c1,64.7
3,C=CCc1cc(/C=C2/NC(=O)N(Cc3ccccc3F)C2=O)cc(OC)c1O,-2.63
4,CCOc1ccc(N2CC(C(=O)Nc3ccc(Br)cc3C)CC2=O)cc1 (stereo not drawn),4.05
5,CC(C)OCCCNC(=O)c1noc2c1COc1ccccc1-2,58.6
6,Cc1cc(C(F)(F)F)nn1CC(=O)Nc1sc2c(c1C(N)=O)CCCC2,-1.49
7,CCOC(=O)c1sc(N2C(=O)c3oc4ccccc4c(=O)c3C2c2ccc(O)c(OC)c2)nc1C (stereo not drawn),2.16
8,Cc1cc(C)c2c(n1)sc1c(=O)oc(C)nc12,-0.13
9,O=C(CCN1C(=O)c2ccccc2C1=O)NCC1CCCO1 (stereo not drawn),-0.349
10,Cc1cc(-c2ccc(N)cc2)nc2ccc3ccccc3c12,52.7
11,O=c1c2c3c(sc2[nH]c(=S)n1-c1ccc(Cl)cc1)CCC3,62.5
12,CCCN1CCC(N2CCC(C)CC2)CC1,-3.74
13,COc1ccc(-c2cc(C(=O)N3CCOCC3)c3ccccc3n2)cc1,0.245
14,CC1(C)CC(=O)C2=C(C1)N1C(=C(C#N)C2c2cccnc2)N=C(N)c2c1sc1c2CCCCC1 (stereo not drawn),-2.39
15,CCCCNC(=O)CCc1nc2cccnc2n1Cc1ccccc1,3.96
16,Cc1nc2c(=O)oc3ccccc3c2n1C,4.35
17,CN(Cc1ccccc1)C(=O)c1noc2c1COc1ccccc1-2,7.85
18,COc1ccccc1C(=O)Nc1cccc(F)c1,-5.29
